# According to PubChem BioAssay (EPA / NIEHS):
# Inconclusive results are not listed. The source made the active and inactive calls. Rule for the calls, unless noted: active = hit-call score of the fitted dose curve at least 0.9, where 1 is the maximum; inconclusive = response in the unintended direction; inactive = score below 0.9.
# Tests used:
# [1] = Tanguay_ZF_120hpf_SOMI_legacy: (Legacy) Oregon State University Tanguay Lab 120 Hour Post-fertilization zebrafish Assay for Somite Malformation (AID 2283647)
# Outline: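 Read-out: presence or absence of somite malformation in 120 hpf larvae, gain-of-signal relative to DMSO baseline. Embryos lacked chorion (pronase, 4 hpf) and were exposed statically from 6 hpf at 28C; dead larvae not scored.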
# [2] = Tanguay_ZF_120hpf_PFIN_legacy: (Legacy) Oregon State University Tanguay Lab 120 Hour Post-fertilization zebrafish Assay for Pectoral Fin Malformation (AID 2283648);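 note: each larva judged yes or no for fin defect by brightfield with dead larvae skipped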
# Outline: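 Binary pectoral fin malformation call at 120 hpf by brightfield microscopy; 5D wild-type zebrafish, chorion removed at 4 hpf, one embryo per well from 6 hpf, static exposure at 28C; DMSO (0.64% final) as baseline.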
# [3] = Tanguay_ZF_120hpf_CFIN_legacy: (Legacy) Oregon State University Tanguay Lab 120 Hour Post-fertilization zebrafish Assay for Caudal Fin Malformation (AID 2283649)
# Outline: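 Binary presence or absence of caudal fin malformation at 120 hpf, read by brightfield microscopy, with DMSO as baseline. Larvae came from 5D wild-type embryos exposed statically from 6 hpf at 28C after pronase dechorionation.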
# [4] = Tanguay_ZF_120hpf_PIG_legacy: (Legacy) Oregon State University Tanguay Lab 120 Hour Post-fertilization zebrafish Assay for Pigmentation Malformation (AID 2283650);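 note: dechorionated Tropical 5D zebrafish embryos exposed singly from 6 to 120 hpf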
# Outline: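 Brightfield scoring of pigmentation malformation at 120 hpf, recorded as binary present/absent per larva. Exposure: dechorionated 5D wild-type embryos, one per well, static from 6 hpf at 28C, final DMSO 0.64% (vol/vol). Dead embryos not scored.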
# [5] = Tanguay_ZF_120hpf_CIRC_legacy: (Legacy) Oregon State University Tanguay Lab 120 Hour Post-fertilization zebrafish Assay for Circulatory Malformation (AID 2283651)
# Outline: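 Static exposure, 6–120 hpf, 28C, sealed and dark; one dechorionated 5D embryo/well; DMSO 0.64% v/v final. Binary circulation endpoint by brightfield; dead embryos not scored.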
# [6] = Tanguay_ZF_120hpf_SWIM_legacy: (Legacy) Oregon State University Tanguay Lab 120 Hour Post-fertilization zebrafish Assay for Swim Bladder Malformation (AID 2283654);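 note: swim bladder malformation in each larva scored yes or no under brightfield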
# Outline: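 Tropical 5D embryos dechorionated at 4 hpf; 1 embryo/well from 6 hpf; static, sealed, dark exposure at 28C until 120 hpf; final DMSO 0.64%; 5uM trimethyltin chloride positive control; swim bladder defect recorded yes/no; dead embryos not scored.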
# [7] = Tanguay_ZF_120hpf_TRUN_legacy: (Legacy) Oregon State University Tanguay Lab 120 Hour Post-fertilization zebrafish Assay for Truncated Body (AID 2283655)
# Outline: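 Truncated body is recorded as a binary endpoint at 120 hpf by brightfield imaging of wild-type 5D larvae. Exposure runs statically from 6 hpf at 28C with 0.64% DMSO; embryos dying earlier are not scored.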
# [8] = Tanguay_ZF_120hpf_NC_legacy: (Legacy) Oregon State University Tanguay Lab 120 Hour Post-fertilization zebrafish Assay for Notochord and Tail Malformation (AID 2283656)
# Outline: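 Binary notochord-distortion calls, made by brightfield inspection, form the read-out; activity is fitted in the positive direction against DMSO. Exposure ran statically from 6 to 120 hpf at 28C with 0.64% DMSO.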
# [9] = read-out: solute carrier (SLC22A6), SLC22A6 (gene 9356); assay: LTEA_HepaRG_SLC22A6: Life Technologies and Expression Analysis (LTEA) Assay for solute carrier (SLC22A6) using HepaRG (AID 2283653; active = hit-call score of the fitted dose curve at least 0.9, where 1 is the maximum; inactive = score below 0.9); conditions: mRNA level, 48 h; actives raise or lower the signal
# Outline: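 Read-out is SLC22A6 transcript level by qRT-PCR, normalised to three housekeeping genes and fitted for gain or loss relative to 0.5% DMSO vehicle. Human HepaRG cells received chemicals at up to 100 uM for 48 h.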
compound,measurement,setting,value
Cc1c(COC(=O)[C@@H]2[C@H](/C=C(\Cl)C(F)(F)F)C2(C)C)cccc1-c1ccccc1,outcome,[1],inactive
same,outcome,[2],inactive
same,outcome,[3],inactive
same,outcome,[4],inactive
same,outcome,[5],inactive
same,outcome,[6],inactive
same,outcome,[7],inactive
same,outcome,[8],inactive
CCOc1nc(F)cc2nc(S(=O)(=O)Nc3c(Cl)cccc3Cl)nn12,outcome,[1],inactive
same,outcome,[2],inactive
same,outcome,[3],inactive
same,outcome,[4],inactive
same,outcome,[5],inactive
same,outcome,[6],inactive
same,outcome,[7],inactive
same,outcome,[8],inactive
N#Cc1c(Cl)cccc1Cl,outcome,[1],inactive
same,outcome,[2],inactive
same,outcome,[3],inactive
same,outcome,[4],inactive
same,outcome,[5],inactive
same,outcome,[6],inactive
same,outcome,[7],inactive
same,outcome,[8],inactive
Cc1cc(C)nc(Nc2ccccc2)n1,outcome,[1],inactive
same,outcome,[2],inactive
same,outcome,[3],inactive
same,outcome,[4],inactive
same,outcome,[5],inactive
same,outcome,[6],inactive
same,outcome,[7],inactive
same,outcome,[8],inactive
O=C1C2CC=CCC2C(=O)N1SC(Cl)(Cl)Cl (stereo not drawn),outcome,[1],inactive
same,outcome,[2],inactive
same,outcome,[3],inactive
same,outcome,[4],inactive
same,outcome,[5],inactive
same,outcome,[6],inactive
same,outcome,[7],inactive
COCC(C)N(C(=O)CCl)c1c(C)csc1C (stereo not drawn),AC50,[1],30.4 µM (active)
same,AC50,[2],35.6 µM (active)
same,AC50,[3],36.2 µM (active)
same,AC50,[4],8.81 µM (active)
same,AC50,[5],24.5 µM (active)
same,AC50,[6],8.24 µM (active)
same,AC50,[7],30.8 µM (active)
same,outcome,[8],inactive
CCSC(=O)N1CCCCCC1,outcome,[1],inactive
same,outcome,[2],inactive
same,outcome,[3],inactive
same,outcome,[4],inactive
same,outcome,[5],inactive
same,outcome,[6],inactive
same,outcome,[7],inactive
CCOP(=S)(OCC)Oc1nc(Cl)n(C(C)C)n1,outcome,[1],inactive
same,outcome,[2],inactive
same,outcome,[3],inactive
same,outcome,[4],inactive
same,outcome,[5],inactive
same,outcome,[9],inactive
same,outcome,[6],inactive
same,AC50,[7],8.3 µM (active)
same,outcome,[8],inactive
N#Cc1c[nH]cc1-c1cccc2c1OC(F)(F)O2,outcome,[1],inactive
same,outcome,[2],inactive
same,outcome,[3],inactive
same,outcome,[4],inactive
same,outcome,[5],inactive
same,outcome,[6],inactive
same,outcome,[7],inactive
Cn1c(-c2ccccc2)cc(-c2ccccc2)[n+]1C,outcome,[1],inactive
same,outcome,[2],inactive
same,outcome,[3],inactive
same,outcome,[4],inactive
same,outcome,[5],inactive
same,outcome,[6],inactive
same,outcome,[7],inactive
same,outcome,[8],inactive
CNC(=O)N(C)c1nnc(C(C)(C)C)s1,outcome,[1],inactive
same,outcome,[2],inactive
same,outcome,[3],inactive
same,outcome,[4],inactive
same,outcome,[5],inactive
same,outcome,[6],inactive
same,outcome,[7],inactive
COc1ccc(-c2ccccc2)cc1NNC(=O)OC(C)C,outcome,[1],inactive
same,outcome,[2],inactive
same,outcome,[3],inactive
same,outcome,[4],inactive
same,outcome,[5],inactive
same,outcome,[6],inactive
same,outcome,[7],inactive
same,outcome,[8],inactive
CC(C)NC(=O)N1CC(=O)N(c2cc(Cl)cc(Cl)c2)C1=O,outcome,[1],inactive
same,outcome,[2],inactive
same,outcome,[3],inactive
same,outcome,[4],inactive
same,outcome,[5],inactive
same,outcome,[6],inactive
same,outcome,[8],inactive
COc1cc(OC)nc(NC(=O)NS(=O)(=O)c2ncccc2OCC(F)(F)F)n1,outcome,[1],inactive
same,outcome,[2],inactive
same,outcome,[3],inactive
same,outcome,[4],inactive
same,outcome,[5],inactive
same,outcome,[6],inactive
same,outcome,[7],inactive
same,outcome,[8],inactive
CCN(CC)C(=O)C(C)Oc1cccc2ccccc12 (stereo not drawn),outcome,[1],inactive
same,outcome,[2],inactive
same,outcome,[3],inactive
same,outcome,[4],inactive
same,outcome,[5],inactive
same,outcome,[6],inactive
same,outcome,[7],inactive
same,outcome,[8],inactive
CCCN(CC)CC1COC2(CCC(C(C)(C)C)CC2)O1 (stereo not drawn),outcome,[1],inactive
same,outcome,[2],inactive
same,outcome,[3],inactive
same,outcome,[4],inactive
same,outcome,[5],inactive
same,outcome,[6],inactive
same,outcome,[7],inactive
